Here are results for 31 compounds from PubChem BioAssay (NCI).

Values joined by “and” are separate entries in the source; they are usually repeats but may differ in a detail not shown here. Equal entries are not always repeated. About 83,000 compounds went through this panel and 20% of them were active in at least one assay; those are over-represented in the sample as a whole.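 Testing used 96-well plates and a 48-hour single-concentration exposure. Example: -40 means 40% of the starting cells died.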 Active and inactive are the calls of the source. The calls were made as follows: active = growth percent below 10; inactive = the rest.

The test deals with T-47D breast. The test is described as follows: NCI-60 one-dose screen, 48 h (100 = growth as untreated, 0 = no growth, -100 = all killed). The conditions noted are these: 10 µM unless noted.
For the compound `c1ccc(-c2cn3c(-c4c[nH]c5ccccc45)csc3n2)cc1`, the growth was 31.9% (inactive).

As to `O=C(/C=C/c1ccccc1Cl)Nc1ncc(Cc2cc(Cl)ccc2Cl)s1`, the growth is 29.9% (inactive).

For `O=C(CCCCCCNC(=O)c1csc(Br)n1)NO`, the growth was 6.1% (active). The result for `CCOC(=O)c1cnc2c(-c3ccc(Cl)c(Cl)c3)cnn2c1` reads 86.2% (inactive); that for `Cc1csc(/N=C(N)/N=C(\N)c2cccc(Br)c2)n1`, 74.3% (inactive). In the case of `CN1CCN(c2ccc(Nc3nc(NCCNC(=O)c4ccccc4)c4sccc4n3)cc2)CC1`, the growth is 18.1% (inactive). To `C#Cc1cc(OC)c(C(=O)Nc2ccc(F)cc2C(=O)Nc2cccc(S(=O)(=O)C(F)(F)F)c2)cn1` belongs 23.4% (inactive); to `CCCN1C=C/C(=C\C(=O)n2ccc3ccccc32)c2ccccc21`, 46.6% (inactive). `CNC(=O)c1cc(-n2ccc3cc(NC(=O)Nc4ccc(N5CCN(C)CC5)c(C(F)(F)F)c4)ccc32)ccn1`: the growth was 87.4% (inactive). The result for `Fc1cc(F)cc(NNC(=S)c2ccccc2)c1` reads -2.7% (active); that for `CCCCCCCCCCCC(=O)NC(C)(C)C(=O)N1CCCC1C(=O)NC(C)(C)C(=O)NC(C)(C)C(=O)N1CCCC1C(=O)NC(C)(C)C(=O)NC(C)(C)C(=O)N1CCCC1C(=O)NC(C)C(=O)NCCC(=O)NC(C)C(=O)NC(C)(C)C(=O)NC(C)(C)C(=O)NC(C)(C)C(=O)NCCC(=O)NC(C)(C)C(=O)NC(C)(C)C(=O)NC(C)(C)C(=O)NC(C)C(=O)NCCC(=O)O` (stereo unspecified), -64.3% (active); that for `CC[C@]12C=CCN3CC[C@@]4(c5ccc(OC)cc5N(C)[C@H]4[C@@](O)(C(=O)OC)[C@@H]1OC(=O)CCN1CCc4ccccc4C1)[C@@H]32`, 84% (inactive). The result for `O=C(CCCCCCNC(=O)C(O)(O)C(F)(F)F)Nc1ccc(-c2ccccc2)cc1` reads 11.5% (inactive). Consider `Brc1cccc(-c2cc(-c3cnc4c(c3)OCCO4)n[nH]2)c1`, for which the growth is 40.2% (inactive). The result for `CS(=O)(=O)c1ccc(/C(=N/N=C(N)N)c2ccc(Cl)cc2)cc1` reads 89% (inactive); that for `CCN1CCN(c2ccc(NC(=O)Nc3ccc4c(ccn4-c4ccnc(C(=O)NC)c4)c3)cc2C(F)(F)F)CC1`, 90.5% (inactive). Regarding `Cc1ccc2c(n1)C(=O)C(Cl)=C(Nc1ccc(C#N)cc1)C2=O`, the growth is 7.98% (active). To `NS(=O)(=O)c1ccc(Nc2nc(Nc3ccccc3)nc(N3N=C(c4ccc(Cl)cc4)CC3c3ccc(Cl)cc3)n2)cc1` (stereo unspecified) belongs 51.3% (inactive); to `COC(=O)c1cccc(NC2=C(Cl)C(=O)c3nc(C)ccc3C2=O)c1`, -28.1% (active). With `C#CCN(C)CCCOc1ccc(NCc2ccc(/C=C/C(=O)NO)cc2)cc1Cl`, the growth is 1.04% (active). `Cc1nc(N)sc1-c1csc(Nc2ccc(C(F)(F)F)cc2)n1`: the growth is -0.894% (active). As to `COc1ccc(-c2nc(C#N)c(N3CCC(S(=O)(=O)N4CCOCC4)CC3)o2)cc1`, the growth was 96.9% (inactive).

In the case of `O=C(CCCCCCN1CC(=O)N2[C@@H](c3ccc(Cl)s3)c3[nH]c4ccccc4c3C[C@H]2C1=O)NO`, the growth was 27.5% (inactive).

Regarding `C#C[C@]1(O)CC[C@H]2[C@@H]3CC=C4c5sc(N(C)c6ccccc6)nc5CC[C@]4(C)[C@H]3CC[C@@]21C`, the growth was 75.2% (inactive). With `COc1ccc(/C=N/NC(=O)c2c(N)nn(C)c2Nc2ccccc2)cc1Oc1ccccc1`, the growth is 78.1% (inactive). On to `CCOC(=O)c1cccc(NC2=C(Cl)C(=O)C(C)=C(C)C2=O)c1`, for which the growth was -37.5% (active). The result for `Cc1ccc(NC(=O)Nc2nc3ccc([N+](=O)[O-])cc3s2)cc1` reads -22.3% (active); that for `Oc1[nH]c2ccc(Cl)cc2c1N=Nc1nc(N=Nc2c(O)[nH]c3ccc(Cl)cc23)nc(N2CCOCC2)n1`, 29.3% (inactive). The result for `C[C@H](Nc1ncnc2ccc(-c3cnc(Cl)c(NS(C)(=O)=O)c3)cc12)c1ccccc1` reads -53.2% (active). `Brc1ccc(-c2cc(-c3ccc4c(c3)OCCO4)n[nH]2)s1`: the growth was 22.5% (inactive).

On to `C/C=C/CC(C)C(O)[C@H](NC(=O)[C@@H]1CCCN1C(=O)[C@](C)(CC)NC(=O)CCCCCCCCC)C(=O)N[C@@](C)(CC)C(=O)N[C@@H](CCC(N)=O)C(=O)N[C@H](CCC(N)=O)C(=O)NC(C)(C)C(=O)NC(C)(C)C(=O)N[C@@H](CCC(N)=O)C(=O)N[C@H](CC(C)C)C(=O)N[C@H](CO)CC(C)C` (stereo partly specified), for which the growth was 61.9% (inactive) and -23.3% (active).
